Screen size: about 2,300 compounds; about 1,500 (65%) were called active.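 Rule for the calls: active = mean inhibition over three repeats above a set limit taken from the earlier primary screen (cut at about 30% in these data); inactive = the rest.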 The set was probably picked from earlier hits. Many of the other results were omitted from the sample, so actives are more common in it than they were.

For the test, the target named is Platelet-activating factor acetylhydrolase 2, cytoplasmic (Homo sapiens) (UniProt Q99487). In words: PAFAH2 enzyme inhibitors, confirmation, biochemical, fluorescence polarization, human (AID 493030).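 Note: inhibitor blocks binding of rhodamine activity probe so polarization falls; 0% = enzyme with DMSO and 100% = wells lacking PAFAH2 protein.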 The settings on record: recombinant PAFAH2, FP-rhodamine activity probe, at 3.39 µM, active compounds read high.
The inhibition is how much of the control response was suppressed. In the case of `O=C(COC(=O)c1ccccc1)Nc1ccc(Cl)cc1C(=O)c1ccccc1`, the inhibition was 39.7% (active).
For `COc1cccc(N2C(=O)NC(=O)/C(=C\c3cn(C)c4ccccc34)C2=O)c1` the value was 36.5% (active); for `Cc1cccc(N2C(=O)NC(=O)/C(=C\c3cnn(-c4ccccc4)c3)C2=O)c1`, 35.3% (active).

The values are drawn from PubChem BioAssay AID493030 (The Scripps Research Institute Molecular Screening Center, 2011).
